B1: usp_38_diff_out_13_133_62 (protein)
chain: SAAEERRKEALKELEETEKKIEELLKKAKEALKEGKIEEAEKYVGEAAGLILKARSDLMAKTKDDPELRKEILKRLKELEKKLNELIDEVNEALKKKFLE
B2: usp_38_diff_out_13_133_61 (protein)
chain: SAMEERRKEAREELEKAKKEIEELLKKAEEALKEGDIETAEKYVGEAAGLILDTRSDLMERTKDDPELRKEILKELKELEKKLNELIDKVVKAREEEFLK
B3: usp_38_diff_out_13_43_65 (protein)
chain: LREEAEKALAEADKALGEAYKLSQEIRDKIRESDPETAKKLVKLRKELDDAGNALADARVALELALHSGEGVEEAIAATRAAIAALKKKIAEAKKELAAL
B4: usp_38_diff_out_13_93_69 (protein)
chain: EREERAEEIVERVERLGEELLKELEAAAADPSTTIEELLDLYSELVRRLVTATQAALAEARELGDEETVERILEISNETLLRLSELTTEALTAKAEAEAA
B5: usp_38_diff_out_13_133_60 (protein)
chain: SAAEERRAEARRRLEEAEERVKALLKEAKAALKAGKIDEARKKVGEAAGVIVDTRSDLMALTRDDPELRREILKRLKELEKELDKLIDEVVKAEEEAFLA
B6: usp_38_diff_out_13_43_66 (protein)
chain: LEEEAEKVLKELDETLGEIYNLSLELRDKIRESDPETAKKLVEIKKRLDEVGNELADARRDLEIALISGEGLEEAIKKGKEKIEKAKKTIKEAKEELEKL
B7: usp_38_diff_out_13_133_57 (protein)
chain: SAAEERRAEARARLAETEAEVEKLLKEAKAALKAGDIDEAEKKVGEAAGLILEARSDLFALTRDDPELRREIRRRLKELEKELDKLIDEVVEARKKEFLA
B8: usp_38_diff_out_13_43_64 (protein)
chain: LREKAEKALAEADAALGRAYAVSRELRDKMREVNPEDAKKLLKARKKLDEVGNALADARAALETAMILGEGVEEAIPKVQAAVAKLKAAIEEAEKLLKEV
B9: usp_38_diff_out_13_133_54 (protein)
chain: AAAEARREEARRLLEEAEKEIEKLLKEAEKALEEGNIDKAYEYVAKAAGLLLETRDRLFDLTRDDPELRREVLKRLKELEKKLNELIDKVEAAERERFLA
B10: usp_38_diff_out_13_133_59 (protein)
chain: SAAEERRREAERRLAEAERRIRELLEKAKKALEEGDIDEAERYVGEAAGIILRTRSDLMALTRDDPELRRRILRRLKELEEELNELIDEVVEAEKKRFLA
B11: usp_38_diff_out_13_133_63 (protein)
chain: SAAEERRAAARARLDAAVAEVERLLEEARRALEEGDVERAERYVGEAAGVLVRTRSELMALTRDDPELRREILRRLKELERRLEELIDEVEAARREAFLA
B12: usp_38_diff_out_13_133_55 (protein)
chain: AAAEAARAEAEALLAETEKRVEELLKKAKEALKAGDVETAEKYVGEAAGTLLEARDRLSDLTADDPELRREVLKRLKELEEKLNELIDEVEKALREEFLK
B13: usp_38_diff_out_13_133_58 (protein)
chain: SAAEERRKKALERLEEAEKKVEELLKKAEEALKEGKIEEASKYVGEAAGIIVKTRSDLMALTKDDPELRKEILKRLKELEKKLNELIDKVVEAEKKKFLA
B14: usp_38_diff_out_13_133_56 (protein)
chain: SMAEKKREEAKKLLEETKKKVEKLLEEAEKALKEGDVEKAWEKVGEAAGTLLKARDELTDLTEDDPELRKEVLKELKKLEEKLNKLIDKVEKALREEFLK
B15: usp_38_diff_out_13_93_67 (protein)
chain: DKEEEAKKLLEELKKFAEEKLKELEKLAKDPSVTIEELLEKYSELVSELITKHNEVKKKLDELGDEKTKKEATKITNEALLRMSEITTEALTRKQEEAEA
B16: usp_38_diff_out_13_133_53 (protein)
chain: AAAEARRARALALLEEAEARVEKLIKEAEKALKEGKIDEARKYVAEAAGTLLRTRDELFDLTADDPELRREVLRRLKELTKRLDKVIDKVEKAERERFLA

Target: T1, USP38, Q8NB14
T1 chain: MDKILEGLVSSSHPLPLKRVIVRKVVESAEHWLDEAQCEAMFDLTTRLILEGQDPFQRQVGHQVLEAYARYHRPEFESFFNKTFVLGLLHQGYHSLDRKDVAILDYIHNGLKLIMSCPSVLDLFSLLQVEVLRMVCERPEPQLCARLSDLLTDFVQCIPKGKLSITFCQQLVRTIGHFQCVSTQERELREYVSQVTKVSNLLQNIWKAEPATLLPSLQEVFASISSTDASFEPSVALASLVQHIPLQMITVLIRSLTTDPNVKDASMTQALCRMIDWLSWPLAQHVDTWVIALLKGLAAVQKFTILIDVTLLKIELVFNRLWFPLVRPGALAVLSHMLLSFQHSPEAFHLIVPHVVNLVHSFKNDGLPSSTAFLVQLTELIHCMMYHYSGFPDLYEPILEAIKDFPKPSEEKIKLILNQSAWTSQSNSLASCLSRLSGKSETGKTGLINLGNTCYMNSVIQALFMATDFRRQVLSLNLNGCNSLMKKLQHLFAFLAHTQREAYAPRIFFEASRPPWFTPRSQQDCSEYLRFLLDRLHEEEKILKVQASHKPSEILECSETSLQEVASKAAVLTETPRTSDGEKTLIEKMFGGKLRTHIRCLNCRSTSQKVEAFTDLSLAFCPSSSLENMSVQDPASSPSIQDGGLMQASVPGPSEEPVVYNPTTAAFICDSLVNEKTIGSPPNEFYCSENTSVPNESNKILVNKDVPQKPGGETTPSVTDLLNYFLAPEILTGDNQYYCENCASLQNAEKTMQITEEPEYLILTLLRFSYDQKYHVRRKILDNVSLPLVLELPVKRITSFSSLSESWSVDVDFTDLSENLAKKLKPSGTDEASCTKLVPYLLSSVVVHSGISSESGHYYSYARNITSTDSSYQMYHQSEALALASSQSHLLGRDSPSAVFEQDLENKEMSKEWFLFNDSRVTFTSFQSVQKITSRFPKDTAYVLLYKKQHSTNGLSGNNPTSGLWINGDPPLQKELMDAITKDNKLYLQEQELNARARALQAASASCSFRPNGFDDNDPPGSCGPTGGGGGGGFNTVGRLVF
Experiment: median log2 fold change of GCK-ALFA target abundance (FLAG IP / Myc IP barcode read proportion) (log2 ratio); each designed protein is fused to an ALFA-tag nanobody in HEK293 cells to bring the named protein to FLAG-tagged glucokinase (GCK); Myc marks an untargeted standard; higher = target protein stabilised (more abundant)
Conditions: target protein: 3xFLAG-MCP-GCK-ALFA reporter; HEK293 landing pad (RPLP)
Summary of the method: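 The readout is target abundance, the per-binder median log2 ratio of FLAG to Myc barcode read proportions. It came from HEK293 landing-pad cells carrying a recombined ALFA-nanobody-fused binder library, induced with 2 μg mL^−1 doxycycline and transfected with a plasmid for a FLAG-tagged target and a Myc-tagged standard. After 48 h, lysates were immunoprecipitated with anti-FLAG and anti-Myc, and circular RNA barcodes were reverse transcribed, amplified and sequenced. Each barcode needed a proportion of at least 10^−7 in both replicates and each binder at least 3 barcodes per replicate, a pseudocount of 10^−6 was added, and the replicates were pooled.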

Row | Binder | median log2 fold change
1 | B1 | 0.147
2 | B2 | 0.145
3 | B3 | 0.148
4 | B4 | -0.38
5 | B5 | -0.0799
6 | B6 | 0.341
7 | B7 | 0.0932
8 | B8 | -0.253
9 | B9 | -0.102
10 | B10 | 0.136
11 | B11 | 0.0626
12 | B12 | 0.299
13 | B13 | 0.217
14 | B14 | -0.0894
15 | B15 | 0.158
16 | B16 | 0.000412

From the supplement of paper PMC12632987
